In PubChem BioAssay (NCATS):
Unmarked numbers belong to inactive results. Unless noted, calls come from the whole dose curve; as a rule, active = well fitted curve in the direction sought with a large enough effect; inconclusive = small, poorly fitted or top-dose-only effect, or another doubt; inactive = no such curve, though single readings can be large; an effect the other way counts as inactive or inconclusive. Records with an inconclusive call do not appear.

Assay: qHTS for compounds that reverse cellular toxicity of Amyloid beta (A-beta) peptide in yeast: LOPAC Validation Assay (AID 720559);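 note: plate controls were DMSO for no effect and equimolar ferric chloride plus clioquinol rescue for full effect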
Settings: yeast expressing A-beta; series mostly up to 46.1 µM; growth rescue, positive = activation: at the top concentration
How it was run: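 Activity is expressed relative to DMSO and an equimolar ferric chloride/clioquinol mix. Compounds were pinned into medium with A-beta-expressing yeast, grown 48 hr at 30 C, then read by absorbance at 600 nm.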

| Structure (SMILES) | growth rescue, positive = activation |
| --- | --- |
| COc1ccc2cc([S+]([O-])Cc3ncc(C)c(OC)c3C)nc2c1 | -61.4% |
| O=c1[nH]c(=O)n([C@H]2C[C@@H](O)[C@@H](CO)O2)cc1C=CBr | -5.48% |
| CN[C@H](CC(C)C)C(=O)N[C@H]1C(=O)N[C@@H](CC(N)=O)C(=O)N[C@@H]2C(=O)N[C@H]3C(=O)N[C@H](C(=O)N[C@H](C(=O)O)c4cc(O)cc(O)c4-c4cc3ccc4O)[C@H](O)c3ccc(c(Cl)c3)Oc3cc2cc(c3O[C@@H]2O[C@H](CO)[C@@H](O)[C@H](O)[C@@H]2O[C@H]2C[C@](C)(N)[C@H](O)[C@H](C)O2)Oc2ccc(cc2Cl)[C@H]1O | -2.46% |

Assay: qHTS for Activators of Parkin Expression: LOPAC Validation Assay (NLuc Reporter) (AID 720572)
Settings: Parkin promoter NanoLuc reporter cells, luminescence, percent of positive control, DMSO as zero; series mostly up to 46.1 µM; activation: at the top concentration
How it was run: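 Compound effects on Parkin promoter activity were measured as NanoLuc luminescence after 24 h at 37 C. The neuronal reporter line also carried FLuc, which was read first. LOPAC compounds were tested at 7 concentrations, with normalization to DMSO (0%) and positive control (100%).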

| Structure (SMILES) | activation |
| --- | --- |
| COc1ccc2cc([S+]([O-])Cc3ncc(C)c(OC)c3C)nc2c1 | 3.59% |
| O=c1[nH]c(=O)n([C@H]2C[C@@H](O)[C@@H](CO)O2)cc1C=CBr | -0.776% |
| CN[C@H](CC(C)C)C(=O)N[C@H]1C(=O)N[C@@H](CC(N)=O)C(=O)N[C@@H]2C(=O)N[C@H]3C(=O)N[C@H](C(=O)N[C@H](C(=O)O)c4cc(O)cc(O)c4-c4cc3ccc4O)[C@H](O)c3ccc(c(Cl)c3)Oc3cc2cc(c3O[C@@H]2O[C@H](CO)[C@@H](O)[C@H](O)[C@@H]2O[C@H]2C[C@](C)(N)[C@H](O)[C@H](C)O2)Oc2ccc(cc2Cl)[C@H]1O | -4.32% |

Assay: qHTS for Activators of Parkin Expression: LOPAC Validation Assay (FLuc Reporter) (AID 720573)
Settings: Cell line, PRKN promoter firefly luciferase reporter, vehicle wells = 0, positive control = 100%; series mostly up to 46.1 µM; activation: at the top concentration
From the text: Parkin is an E3 ubiquitin ligase localized in the cytosol of cells expressed in many tissues, including brain, skeletal muscle, heart and liver tissues. One hour after stress induction by mitochondrial uncouplers (which mimic mitochondria damage by decreasing the mitochondrial inner membrane electrochemical gradient that is used to produce ATP), Parkin translocates from the cytosol to mitochondria in many cultured cell types, including neurons and HeLa cells. Administration of other mitochondrial poisons, such as Paraquat and azide in cells lacking mitochondrial DNA (mtDNA), induces Parkin translocation to mitochondria. […] It was proposed that Parkin (together with Pink1) mediates a mitochondrial quality control pathway to maintain organelle population fidelity by removing damaged mitochondria. Understanding the normal physiologic role of Parkin (and Pink1) may uncover novel treatment strategies for sporadic Parkinson's disease patients with mutation in these genes.
A cell based qHTS in 1536 well format was developed assess modulation of Parkin expression using a neuronal cell line that stably expresses a stably expresses a luminescent coincidence reporter (FLuc and NLuc reporters) behind the Parkin promoter. The LOPAC library is used to validate the assay for quantitative high-throughput screening. The data herein reports the signal from the FLuc reporter. An increase in this signal = activation of Parkin expression. For this assay , a positive control normalized signal increase corresponding to a high quality qHTS curve class in both luminescent channels is the desired outcome for this assay.
NIH Chemical Genomics Center [NCGC]
NIH Molecular Libraries Probe Centers Network [MLPCN] […]
Five microliters (1,500 cells/well) of the Parkin coincidence reporter cells were seeded to 1536 well assay plates (Greiner Catalog # 789173-F) and incubated at 37 C, 5% CO2 for 24 hours. […] The FLuc luminescence signal was obtained using the PerkinElmer ViewLux plate imager and then 2 uL of NanoLuc detection reagent was added to the plates. […]

| Structure (SMILES) | activation |
| --- | --- |
| COc1ccc2cc([S+]([O-])Cc3ncc(C)c(OC)c3C)nc2c1 | -3.78% |
| O=c1[nH]c(=O)n([C@H]2C[C@@H](O)[C@@H](CO)O2)cc1C=CBr | -7.21% |
| CN[C@H](CC(C)C)C(=O)N[C@H]1C(=O)N[C@@H](CC(N)=O)C(=O)N[C@@H]2C(=O)N[C@H]3C(=O)N[C@H](C(=O)N[C@H](C(=O)O)c4cc(O)cc(O)c4-c4cc3ccc4O)[C@H](O)c3ccc(c(Cl)c3)Oc3cc2cc(c3O[C@@H]2O[C@H](CO)[C@@H](O)[C@H](O)[C@@H]2O[C@H]2C[C@](C)(N)[C@H](O)[C@H](C)O2)Oc2ccc(cc2Cl)[C@H]1O | -4.44% |

Assay: qHTS assay for small molecule agonists of the antioxidant response element (ARE) signaling pathway measured by Nrf2-dependant transcriptional activity (AID 720636; active = well fitted curve in the direction sought with a large enough effect in the repeat runs; an effect the other way counts as inactive or inconclusive; note: % of control where 0% means no effect)
Settings: ARE-luc HepG2, Nrf2 luciferase reporter, 16 h; series mostly up to 92.4 µM; activation: at the top concentration
How it was run: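 ARE-luc HepG2 cells carrying an Nrf2-responsive luciferase reporter were plated in medium with 1% dialyzed FBS, left 6 hr at 37 C to attach, then exposed to compound for 16 hr. Luciferase luminescence was read after ONE-Glo addition.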

| Structure (SMILES) | activation |
| --- | --- |
| Cc1cc(O)c2c(c1)C(=O)c1cccc(O)c1C2=O | 1.2% |
| CC(C=CC1=C(C)CCCC1(C)C)=CC=CC(C)=CC(=O)Nc1ccc(O)cc1 | -4.32% |
| OC[C@@H](O)[C@@H](O)[C@H](O)[C@@H](O)CO | 0.25% |
| C[C@]12CC[C@@H]3c4ccc(O)cc4CC[C@H]3[C@H]1CC[C@H]2O | 0.147% |

Assay: qHTS assay for small molecule agonists of the antioxidant response element (ARE) signaling pathway measured by Nrf2-dependant transcriptional activity - cell viability counter screen (AID 720653; active = well fitted curve in the direction sought with a large enough effect in the repeat runs; an effect the other way counts as inactive or inconclusive; note: % is set by controls: 0 for no effect and ±100 for the full control effect)
Settings: ARE-bla HepG2 viability, CellTiter-Glo ATP luminescence, 16 h; stronger effect = lower value
How it was run: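 Cytotoxicity counter screen: intracellular ATP quantified by CellTiter-Glo luminescence in the same ARE-bla HepG2 plates, after 16 h compound exposure and a 2 h beta-lactamase substrate step.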

| Structure (SMILES) | max response |
| --- | --- |
| Cc1cc(O)c2c(c1)C(=O)c1cccc(O)c1C2=O | -8.79% |
| O=C1c2cccc(O)c2C(=O)c2c(O)cc(CO)cc21 | 1.52% |
| OC[C@@H](O)[C@@H](O)[C@H](O)[C@@H](O)CO | 2.04% |
| C[C@]12CC[C@@H]3c4ccc(O)cc4CC[C@H]3[C@H]1CC[C@H]2O | -1.4% |
